ELG1 repair inh – qHTS screen for small molecules that inhibit ELG1-dependent DNA repair in human embryonic kidney (HEK293T) cells expressing luciferase-tagged ELG1 | HEK293T ELG1-luciferase reporter, luminescence, 16 h; DNA damage induced by 5-fluorouridine | Potency, µM (series often up to 46.1 µM), for inactives: at the top dose activity change, negative = inhibition, hits mostly inhibitors | hit rate 2.3% among 330,000; further: potency means the concentration at half of the fitted maximal effect; nearly all actives have a fitted effect of over 55% in size
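DMSO vehicle served as the neutral condition. Each well held 2,000 cells given 5-fluorouridine plus compound; after 16 hr at 37 °C/5% CO2, ONE-Glo was added and luciferase measured 30 min later.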
Giardia killer – Small Molecules that selectively kill Giardia lamblia: qHTS; Giardia lamblia trophozoite viability; activity change, % at 7.66 µM, hits read low; hit rate 0.15% among 340,000; AID 540267, 2011; in the data active means activity change below about -80%; inconclusive means between about -30% and that limit;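 further: parasites exposed to compound for two days anaerobically before the ATP read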
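Each well holds 100 Giardia trophozoites and compound. After two days (48 hrs) at 37 deg C in anaerobic conditions, ATP is quantified by luminescence.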
Sfp PPTase inh – qHTS Assay for Inhibitors of Bacillus subtilis Sfp phosphopantetheinyl transferase (PPTase). 4'-phosphopantetheinyl transferase ffp (Bacillus subtilis), Q9F4F7. Potency, µM, inactives show largest response in the series, negative = inhibition, actives largely listed as inhibitors. Biochemical Sfp PPTase activity, qHTS. AID 1490, 2009. hit rate 3.5% among 310,000;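 further: the enzyme is Sfp with the accession as filed and its product quenches rhodamine fluorescence; potency means the concentration at half of the fitted maximal effect; 0% = enzyme reaction without inhibitor and -100% = no enzyme wells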
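With Hepes-Na pH 7.6 buffer containing 10 mM MgCl2, Sfp (15 nM) modified BHQ-2-YbbR (12.5 uM) using rhodamine-CoA (5 uM). Two reads 30 minutes apart at 525/598 nm yielded each well's rate.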
Coupling enz – qHTS Assay for Inhibitors of Fructose-1,6-bisphosphate Aldolase from Giardia Lamblia: Coupling assay counterscreen; coupling enzyme system counterscreen, AmpLite Red fluorescence; activity change, negative = inhibition, % at 58.2 µM, hits read low; hit rate 0.67% among 290,000; AID 2472, 2010; in the data active means activity change below about -30%
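Counterscreen lacking aldolase: glyceraldehyde-3-phosphate coupling-enzyme reagent preincubated 10 min at RT with compound (at 57.5 uM final), then substrate/coupling system with AmpLite Red added; fluorescence read at 525/598 nm after 20 min RT.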
* = called active by the depositor; ? = inconclusive; nt = not tested or not shown. A selection: hits, their analogues and other compounds. The true share with any hit is near 5.5%. Unless noted, the call rests on the fitted dose curve; in most records, active means well fitted curve in the direction sought with a large enough effect; inconclusive means small, poorly fitted or top-dose-only effect, or another doubt; inactive means no such curve, though single readings can be large; an effect the other way counts as inactive or inconclusive. Unless noted, on the % scale 0 is the no-effect control and ±100 the full control effect.

SMILES | ELG1 repair inh | Giardia killer | Sfp PPTase inh | Coupling enz
CCN1/C(=C/C=C/c2oc3ccc4ccccc4c3[n+]2CC)Oc2ccc3ccccc3c21 | -10.4% | 9.7 | 8.91µM* | -4.5
Cc1ccc(S(=O)(=O)Nc2ccc(Nc3ccccc3)cc2)cc1 | -6.2% | 6.3 | -7.1% | 0.8
Cc1cc(NC(=O)CSc2nc3cc(C(=O)NCCCOC(C)C)ccc3c(=O)n2Cc2ccco2)no1 | ? | -0.4 | 56.2µM* | -0.9
O=C(Nc1ccc(N2CCOCC2)c(S(=O)(=O)Nc2ccc(Cl)cc2)c1)c1ccc(=O)[nH]n1 | -12.4% | 52.4 | nt | nt
COc1ccc(-c2c(=O)n(OC)c3ccccc3[n+]2[O-])cc1OC | 4.1% | 3.0 | 56.2µM* | 2.5
CCCC(=O)OC1(C(=O)CO)CCC2C3CCC4=CC(=O)CCC4(C)C3C(O)CC21C (stereo not given) | nt | nt | 24.4% | -1.0
C=CCn1c(C)cc(C2=NNC(=Nc3ccc(C)cc3)SC2)c1C | ? | 24.3 | 79.4µM* | -0.3
O=C1CCc2cc(S(=O)(=O)Nc3ccccc3F)ccc2N1 | 28.0% | 6.8 | nt | nt
O=C(CSc1ccc(Cl)cc1)c1ccco1 | ? | -2.6 | 44.7µM* | -1.8
COc1ccc(C2SCC(=O)N2CCc2ccc(OC)c(OC)c2)cc1 (stereo not given) | 18.3µM* | -17.7 | -5.8% | -1.6
CCOC(=O)COc1ccccc1/C=C\[N+](=O)[O-] | ? | -12.8 | 14.1µM* | 0.6
CCc1nc(Nc2ccccc2O)c2oc3ccccc3c2n1 | -0.2% | -9.9 | -18.5% | 0.0
C=CCOC(=O)C1=C(C)Nc2[nH]c(=O)[nH]c(=O)c2C1c1cccc(OC)c1 (stereo not given) | 21.7% | nt | -1.7% | -0.6
C=CCc1c(C)nc(SC)nc1Nc1ccc(C(C)=O)cc1 | 7.31µM* | 7.5 | -7.6% | -18.4
O=S(=O)(c1ccc(-c2n[nH]c(=S)o2)cc1)N1CCCCC1 | 2.0% | -26.0 | -44.4% | 17.5
NC(=O)c1c(NC(=O)CSc2nnc(Cc3ccccc3)n2Cc2ccco2)sc2c1CCC2 | 23.1µM* | -3.8 | -13.2% | 5.2
CCOc1ccc(NC(=O)Nc2cccs2)cc1 | ? | ? | 56.2µM* | 2.2
CCOC(=O)c1c(C)nc2sc3c(=O)n(-c4ccc(C(C)=O)cc4)cnc3c2c1-c1ccc(Cl)cc1 | 20.6µM* | -3.6 | ? | -2.0
O=C(NCCCO)Nc1ccc2nc(-c3ccco3)c(-c3ccco3)nc2c1 | -8.5% | nt | 14.1µM* | -42.7*
Cc1ccccc1-n1c(O)cc(=O)[nH]c1=S | 5.4% | 6.8 | 56.2µM* | -1.2
O=C(Nc1cnn(Cc2ccc(Cl)cc2)c1)c1ccc([N+](=O)[O-])cc1 | 20.6µM* | 1.7 | -0.6% | 1.6
COc1ccc(-c2ccc(SCC(=O)NCc3ccco3)nn2)cc1 | ? | -14.4 | 5.8% | 1.5
Cc1ccc2[nH]c(=O)c(CN(Cc3ccccc3)Cc3nnnn3Cc3ccco3)cc2c1 | nt | -13.5 | nt | nt
COc1cc(OC)cc(C(=O)N[C@H](C(=O)Nc2cc(C)cc(C)c2)C(C)C)c1 | -12.3% | -9.5 | 22.6% | 2.6
O=CN1CCc2scc[n+]2-c2ccccc21 | -18.7% | 12.8 | 31.6µM* | -1.3
SMILES | ELG1 repair inh | Giardia killer | Sfp PPTase inh | Coupling enz
CC1(C)OC2C(CO)OC(n3cnc4c(=S)nc[nH]c43)C2O1 (stereo not given) | ? | 12.1 | 15.8µM* | -0.1
Cc1ccc(N(C)C(=O)c2cc(S(=O)(=O)N3CCCC3)cn2C)cc1 | ? | -19.1 | 13.9% | -0.5
Cc1cccc(/C=N/NC(=O)c2ccccc2OCc2cccc(Br)c2)n1 | 16.4µM* | -4.0 | -0.8% | -6.5
CCCCc1nc2c(c3c1C[C@H](C)OC3)CN(C(=O)Cc1cccs1)CC2 | nt | nt | 5.3% | 0.9
Cc1ccc(C(=O)N2N=C(c3cccc(NS(C)(=O)=O)c3)CC2c2cccs2)cc1 (stereo not given) | ? | -6.0 | -1.9% | 0.3
O=C1O[C@H](CN2CCOCC2)CN1/N=C\c1ccc([N+](=O)[O-])o1 | nt | nt | 18.6% | -1.2
Cn1cccc1/C=N/NC(=O)Cc1ccccc1 | 14.5% | -3.5 | -15.3% | -3.3
CCCCc1c(C)nc2ccc(Br)cc2c1SCCC#N | 18.4µM* | nt | 1.1% | 2.5
COc1ccc(Cl)cc1NC(=O)CN(C)C1CCCCC1 | -4.4% | 14.4 | 6.0% | 0.1
COc1ccc(-n2nc(C(=O)NCC(=O)Nc3cc(Cl)c(OC)cc3OC)c3ccccc3c2=O)cc1 | ? | 6.3 | 6.5% | -2.5
CC(=O)Nc1ccc(NC(=O)C/C(C)=N/NC(N)=S)cc1 | -4.6% | -5.8 | 56.2µM* | -1.8
CC(=O)c1ccc(NC(=S)N2CCN(c3cccc(Cl)c3)CC2)cc1 | ? | -1.3 | 17.2% | 2.9
OC1=C(O)c2nc3cc(C(F)(F)F)ccc3nc21 | -15.4% | ? | 50.1µM* | 1.1
CCC(=Nc1ccccc1OC)C1=C(O)CC(c2ccccc2)CC1=O (stereo not given) | -11.1% | 6.3 | 10.1% | 5.7
COc1ccc(CC(=O)Nc2ccc3c(c2)CCC3)cc1OC | 10.3µM* | 3.8 | -3.2% | -0.5
COc1ccc(NC(=O)c2cc3c(s2)CCC(C)C3)cc1S(=O)(=O)N1CCOCC1 (stereo not given) | 23.1µM* | -11.0 | -3.4% | -0.5
CN(C)c1ncnc2c1NC1=C(S2)C(=NCCCC(=O)O)CC(C)(C)C1 | -5.0% | -14.8 | 22.4µM* | -27.7
COc1cc(NC(=O)CCc2nnc3ccc(N4CCCCC4)nn23)cc(OC)c1OC | 6.5% | 1.6 | 5.9% | nt
COc1ccc2oc(C(=O)N3CCN(S(=O)(=O)c4cccc([N+](=O)[O-])c4)CC3)c(C)c2c1 | 7.3µM* | -20.5 | 9.8% | nt
COc1ccc(C2C=C(c3ccc(Br)s3)Nc3ncnn32)cc1OC (stereo not given) | ? | nt | 56.2µM* | 1.6
CCCCCc1cc(=O)[nH]c(=S)[nH]1 | -0.6% | 7.3 | -4.7% | -0.2
[O-]/C(=C(\C(=S)NCc1ccco1)[n+]1ccccc1)c1ccccc1Br | -10.3% | -0.9 | 12.6µM* | -11.1
O=c1oc(CCCO)cc2ccc(/C=C/c3cccc([N+](=O)[O-])c3)cc12 | ? | -7.2 | nt | nt

Screening data as filed in PubChem BioAssay.
